A selection: hits, their analogues and other compounds. The true share with any hit is near 27%.
CYP2C19 inhib: human CYP2C19 inhibition; 21% of 96,000 active; inhibition, % at 5 µM; P33261; CYP2C19 Supersomes, luciferin-H EGE luminescence, 30 min;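 active = CYP2C19 inhibition above a set limit at 5 µM in the primary screen, cut at about 50% in these data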
Target sequence (P33261 whole entry, looked up): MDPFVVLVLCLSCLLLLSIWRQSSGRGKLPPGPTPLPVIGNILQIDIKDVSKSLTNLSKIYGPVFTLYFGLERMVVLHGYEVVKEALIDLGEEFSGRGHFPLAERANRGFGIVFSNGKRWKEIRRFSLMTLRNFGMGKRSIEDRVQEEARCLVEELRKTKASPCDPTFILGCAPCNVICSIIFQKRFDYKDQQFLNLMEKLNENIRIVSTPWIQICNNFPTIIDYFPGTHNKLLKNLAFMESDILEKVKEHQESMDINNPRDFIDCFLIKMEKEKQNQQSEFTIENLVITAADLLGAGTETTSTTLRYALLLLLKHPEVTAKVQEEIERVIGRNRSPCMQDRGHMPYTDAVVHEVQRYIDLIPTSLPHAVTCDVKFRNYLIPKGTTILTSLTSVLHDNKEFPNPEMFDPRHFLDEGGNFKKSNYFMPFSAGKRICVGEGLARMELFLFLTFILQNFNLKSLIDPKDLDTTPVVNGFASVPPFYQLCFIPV
CYP2C19 activ: activators of human cytochrome P450 2C19; recombinant CYP2C19, luciferin-H EGE luminescence; active compounds read high; 0 = fully inhibited enzyme, 1 = untreated enzyme; activation factor at 5 µM; P33261; AID 1025; 96,000 tested, under 10 active;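 active = activation factor of at least 2 at 5 µM in the primary screen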
sEH inhibitor: inhibitors of human soluble epoxide hydrolase. recombinant human sEH enzymatic activity assay. inhibition, % at 2 µM. 0.34% of 91,000 active; in the data active = inhibition above about 80%
CYP2C9 act: CYP2C9 (human) activation | recombinant CYP2C9, luciferin-H conversion, luminescence; active compounds read high; factor 1 = untreated enzyme, 0 = blocked | P11712 | 1.4% of 96,000 active | activation factor at 5 µM;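 active = activation factor of 2 or more for CYP2C9 at a 5 µM dose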
CYP2C9 inh: blocks human cytochrome P450 2C9; P11712; CYP2C9 Supersomes, luciferin-H conversion, luminescence; inhibition, % at 5 µM; 20% of 96,000 active;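 active = blocking of liver enzyme CYP2C9 beyond about 50% at 5 µM, limit read from the data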
sEH act: increases human soluble epoxide hydrolase activity. P34913. purified human sEH enzymatic activity, activator screen. activation, % at 2 µM. 0.04% of 91,000 active. AID 717; in the data active = activation above about 37%
A number is an active result; - = inactive; . = no result shown.

SMILES	CYP2C19 inhib	CYP2C19 activ	sEH inhibitor	CYP2C9 act	CYP2C9 inh	sEH act
Cc1cc(N)n2ncc(-c3ccccc3)c2n1	-	-	-	-	-	-
CC(=O)Nc1cccc(-c2nnc(SCc3ccccc3C#N)n2C)c1	61.8	-	-	-	-	-
COc1ccccc1NC(=O)c1[nH]c(C)c(C(C)=O)c1C	-	-	-	-	79	-
CCOc1ccc(N(CC(N)=O)S(=O)(=O)c2ccc(F)cc2)cc1	-	-	-	-	-	-
O=C1C2(CCC13COC(c1ccc(O)cc1)OC3)COC(c1ccc(O)cc1)OC2 (stereo not given)	-	-	-	-	-	-
O=c1[nH]c2c(s1)C(c1ccco1)C1C3CCC(C3)C1S2 (stereo not given)	83	-	-	-	-	-
C=C(C)c1ccc(C(C)(C)NC(=O)N2CCN(C)CC2)cc1	-	-	-	-	-	-
COCCn1c(SCC(=O)Nc2cccc(C(=O)OC)c2)nc2ccccc2c1=O	-	-	.	-	56	.
NC(=O)NC1CCCc2c1[nH]c1ccc(Cl)cc21 (stereo not given)	52.0	-	.	-	94.5	.
Oc1cccc(C=NCc2ccccc2)c1	-	-	-	-	-	-
O=C(CSc1nc2c(c(=O)n1-c1ccc(F)cc1)SCC2)NCc1ccco1	-	-	-	-	-	-
CCOC(=O)NCc1ccc2c(c1)cc(C)n2C	-	-	.	-	-	.
O=C(OCCN(C1=NS(=O)(=O)c2ccccc21)c1ccccc1Cl)c1ccc(Cl)cc1	-	-	-	-	87	-
Cn1c(Cl)cnc1C(O)c1ccccc1 (stereo not given)	-	-	-	-	-	-
CC(Sc1nnnn1C)C(=O)Nc1ccc(N2CCOCC2)cc1 (stereo not given)	-	-	.	-	-	.
O=C(NCC1CCC(C(=O)O)CC1)c1cccnc1 (stereo not given)	-	-	-	-	-	-
CC(=O)Nc1ccc(SCC(=O)c2cc(C)n(CC(F)(F)F)c2C)cc1	93.4	-	-	-	57.5	-
CCOc1ccc(-c2nnn(CC(=O)c3ccc4c(c3)OCCO4)n2)cc1OCC	-	-	-	-	-	-
CCCCN(Cc1ccco1)C(=O)Cn1ncc2c(=O)oc3ccc(C)cc3c21	-	-	-	-	-	-
COC(=O)c1ccc(CC(=O)c2c(C)cc(O)cc2O)o1	93	-	-	-	60	-
CCOC(=O)c1[nH]c(C)c(C(=O)OCC(=O)N2CCc3ccccc32)c1C	-	-	-	-	-	-
O=C(C1CCCN1S(=O)(=O)c1ccc(Cl)c(Cl)c1)N1CCOCC1 (stereo not given)	-	-	-	-	-	-
CCC(c1nnnn1CC1CCCO1)N(CCN1CCOCC1)Cc1cc2cc(C)ccc2[nH]c1=O (stereo not given)	-	-	-	-	-	-
CS(=O)(=O)N(CC(=O)Nc1ccc2c(c1)OCO2)Cc1ccccc1	70	-	-	-	-	-
COc1ccc(Cl)cc1N1C(=O)CC(N2CCc3ccccc32)C1=O (stereo not given)	91	-	-	-	-	-
SMILES	CYP2C19 inhib	CYP2C19 activ	sEH inhibitor	CYP2C9 act	CYP2C9 inh	sEH act
Cc1cccc(Nc2nc(N)nc(CN3CCN(c4ccc(F)cc4)CC3)n2)c1	55	-	-	-	59	-
CCOC(=O)c1c(NC(=O)c2nn(CC)cc2Br)sc2c1CCCCC2	-	-	-	-	82	-
Cc1sc2c(=O)n3c(nc2c1C(=O)NCCCN1CCOCC1)CCCCC3	85.5	-	-	-	90.4	-
Cc1noc(C)c1COC(=O)c1ccccc1Sc1ccccc1C#N	59.1	-	-	-	74.2	-
Cc1cccc(Oc2ncc(-c3ccc(Cl)cc3)cn2)c1	-	-	-	-	-	-
Cc1ccc(C)c(S(=O)(=O)C(C#N)c2nc3ccccc3nc2N2CC(C)OC(C)C2)c1 (stereo not given)	52	-	-	-	99	-
CC(Oc1ccccc1)C(=O)NCc1cccnc1 (stereo not given)	-	-	-	-	-	-
CCOC(=O)CCSc1nc(C)cc(C(F)(F)F)c1C#N	61	-	-	-	-	-
CC1(C)Oc2ccc(C(=O)NC3CCCC3)cc2N(CC(=O)NC2CCCCC2)C1=O	-	-	.	-	82	.
Cc1cccc(N2CCN(C(=O)C(Cc3ccccc3)n3cccc3)CC2)c1C (stereo not given)	-	-	-	-	-	-
CC1=CC(C)(C)N2C(=O)C3(C(C#N)=C(N)OC4=C3C(=O)CC(C)(C)C4)c3cc(C)cc1c32 (stereo not given)	-	-	-	-	-	-
CCC(C)N(NC(C)=O)c1nc(Cl)nc(NC(C)(C)C)n1 (stereo not given)	-	-	-	-	-	-

Source: PubChem BioAssay
